Results filed as inconclusive are left out. Calls of active or inactive are those of the source. Unless noted, calls follow the shape of the dose curve; as a rule, active = well fitted curve in the direction sought with a large enough effect in the repeat runs; inconclusive = weak or mixed curves; inactive = no such curve, though single readings can be large; an effect the other way counts as inactive or inconclusive.
Tests used:
[1] = A CellTox Green Cytotoxicity Assay to monitor cytotoxicity in HEK293 cells - 16 hour (AID 1224888); also: nearly all actives have a fitted effect of over 35% in size
Outline: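 Fluorescence intensity, read at 0, 8, 16, 24, 32 and 40 h of compound treatment, reflected dye binding to DNA of dead HEK293 cells; compounds (23 nL, DMSO) were added 5 h after plating cells with reagent.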

[2] = A CellTox Green Cytotoxicity Assay to monitor cytotoxicity in HepG2 cells - 8 hour (AID 1224890); also: nearly all actives have a fitted effect of over 45% in size
Outline: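 Using 1536-well format, dye-containing HepG2 suspension was seeded, allowed 5 h at 37 C/5% CO2, dosed by pintool with compounds, positive and negative controls, and imaged for fluorescence across 40 h.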

[3] = qHTS assay to identify small molecule antagonists of the estrogen receptor alpha (ER-alpha) signaling pathway using the BG1 cell line in the presence of 0.1 nM 17-beta-estradiol - cell viability counter screen (AID 1259241); also: nearly all actives have a fitted effect of over 40% in size
Outline: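 In this screen, hormone-deprived VM7Luc4E2 cells were seeded at 4,000 per well, dosed with compound and 0.1 nM estradiol final, and incubated 22 hr at 37C and 5% CO2; fluorogenic live-cell protease signal reported viability.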

[4] = qHTS assay to identify small molecule antagonists of the androgen receptor (AR) signaling pathway using the MDA cell line in the presence of 0.5 nM R1881 - cell viability counter screen (AID 1259242); also: nearly all actives have a fitted effect of over 45% in size
Outline: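 Viability of MDA-kb2 cells was multiplexed with the luciferase AR readout; after 16 hr with compounds and R1881 at 0.5 nM final, CellTiter-Fluor fluorescence was recorded.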

[5] = target: Estrogen receptor (Homo sapiens) (UniProt P03372); assay: qHTS assay to identify small molecule antagonists of the estrogen receptor alpha (ER-alpha) signaling pathway using the BG1 cell line in the presence of 0.1 nM 17-beta-estradiol (AID 1259244); also: nearly all actives have a fitted effect of over 50% in size
Outline: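 Estradiol at 0.1 nM (final) stimulates the endogenous ER-alpha of VM7Luc4E2 cells carrying an ERE-driven luciferase; compounds are co-incubated 22 h at 37C and luciferase output quantified by luminescence.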

[6] = qHTS assay to identify small molecule HDAC inhibitors (AID 1259364);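 also: wild-type HCT-116 cells with endogenous class I/II HDAC activity; top concentration of the series differs between compounds; nearly all actives have a fitted effect of over 45% in size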
Outline: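 Read-out: luminescence of HDAC-Glo I/II reagent, 30 min RT, reflecting class I/II deacetylase activity in whole HCT-116 cells pre-exposed 2 h to DMSO-dissolved compounds.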

[7] = qHTS assay to identify small molecule HDAC inhibitors - cell viability counter screen (AID 1259365); also: series mostly up to about 92 µM; nearly all actives have a fitted effect of over 50% in size
Outline: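 Measured quantity is CellTiter-Glo luminescence from wild-type HCT-116 cells after compound incubation of 2hr at 37C, 5% CO2; reagent developed 30min at room temperature.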

[8] = qHTS assay to identify small molecule agonists of the sonic hedgehog signaling (Shh) pathway - cell viability counter screen (AID 1259366); also: nearly all actives have a fitted effect of over 50% in size
Outline: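 In quantitative high-throughput format, 3T3 Gli1-Luc cells were exposed to compounds for 24hr and multiplexed for viability using CellTiter-Fluor, incubated 1hr at 37C before the fluorescence read.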

[9] = qHTS assay to identify small molecule antagonists of the sonic hedgehog signaling (Shh) pathway - cell viability counter screen (AID 1259367); also: nearly all actives have a fitted effect of over 55% in size
Outline: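 After a 4 hr settling period, 3T3 Gli1-Luc cells were treated with DMSO-dissolved chemicals and conditioned medium, kept 24 hr at 37C in 5% CO2, and assayed for viability by CellTiter-Fluor fluorescence following 1 hr reagent incubation.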

[10] = qHTS assay to identify small molecule agonists of the sonic hedgehog signaling (Shh) pathway (AID 1259368; calls by dose curve;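 also: NIH/3T3-derived 3T3Gli1-Luc cells carrying a stable Gli1-driven firefly luciferase reporter; series mostly up to about 92 µM; nearly all actives have a fitted effect of over 15% in size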)
Outline: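 A Gli1 transcriptional response element controlled firefly luciferase in 3T3Gli1-Luc cells. Compounds and a positive control were added 4 hr after plating, and cells were incubated a further 24 hr at 37 C before luminescence detection.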

[11] = qHTS assay to identify small molecule antagonists of the sonic hedgehog signaling (Shh) pathway (AID 1259369; calls by dose curve; also: nearly all actives have a fitted effect of over 45% in size)
Outline: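 For antagonist detection, the reporter line received test compounds together with conditioned medium, incubated 24hr at 37 C, 5% CO2, then luminescence was recorded following 30min room-temperature luciferase reagent incubation.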

[12] = target: Estrogen receptor beta (Homo sapiens) (UniProt Q92731); assay: qHTS assay to identify small molecule agonists of the estrogen receptor beta (ER-beta) signaling pathway (AID 1259377; active = well fitted activation curve with a large enough effect in the signal ratio in the repeat runs, not every such curve was filed as active; the % refers to the signal ratio)
Outline: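 Reporter cells (HEK293T, ER-beta-UAS-bla) receive compounds or DMSO after a 6 hr pre-incubation. They then incubate 16 hr at 37C/5% CO2, and fluorescence from LiveBLAzer B/G substrate is measured after 2 hours at room temperature.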

[13] = target: Estrogen receptor beta (Homo sapiens) (UniProt Q92731); assay: qHTS assay to identify small molecule antagonists of the estrogen receptor beta (ER-beta) signaling pathway (AID 1259378; active = well fitted inhibition curve with a large enough effect in the signal ratio in the repeat runs, not every such curve was filed as active; the % refers to the signal ratio)
Outline: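 ER-beta-UAS-bla HEK293T (GripTite) cells in 2% charcoal-stripped FBS medium were preincubated 6 hr at 37C, dosed with compound, then stimulated with 1 nM E2 (final) for 16 hr; beta-lactamase reporter read by B/G FRET fluorescence after 2 hr substrate loading.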

[14] = qHTS assay to identify small molecule agonists of the androgen receptor (AR) signaling pathway in the presence of an antagonist - cell viability counter screen (AID 1259379);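 also: MDA-kb2 human breast cancer cells carrying an MMTV luciferase reporter; series mostly up to about 92 µM; nearly all actives have a fitted effect of over 25% in size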
Outline: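 Seed MDA-kb2 at 3,000 cells/well; incubate 5 hr, 37C, 0% CO2. Add nilutamide to 3.0uM final, then pin compounds at 15 concentrations. Incubate 16 hr. Add CellTiter-Fluor at 15 hr, read fluorescence after 1 hr.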

[15] = qHTS assay to identify small molecule antagonists of the estrogen receptor beta (ER-beta) signaling pathway - cell viability counter screen (AID 1259382); also: series mostly up to about 92 µM; nearly all actives have a fitted effect of over 55% in size
Outline: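 In this multiplexed counter screen, cells were seeded at 2,000 per well in medium with 2% charcoal-stripped FBS and incubated 6 hr before compound and 1nM final E2 were added. Sixteen hours later, ATP-based luminescence reported viability.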

[16] = qHTS assay to identify small molecule agonists of the estrogen receptor beta (ER-beta) signaling pathway - cell viability counter screen (AID 1259380); also: nearly all actives have a fitted effect of over 30% in size
Outline: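 CellTiter-Glo read, 30 min RT, same wells as bla assay; cells ER-beta-UAS-bla HEK293T; 16 hr compound, 37C; medium 2% charcoal-stripped FBS.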

[17] = qHTS assay to identify small molecule phospholipidosis (PLD) inducers (AID 1259344; active = well fitted curve in the direction sought with a large enough effect; an effect the other way counts as inactive or inconclusive)
Outline: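 HepG2 cells grown on collagen I take up LipidTOX Red while exposed to compound for 24 h; after fixation they are imaged at 20x and pit metrics are extracted.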

Measured: Potency

Chain of Estrogen receptor beta (Homo sapiens) (Q92731 whole entry, looked up): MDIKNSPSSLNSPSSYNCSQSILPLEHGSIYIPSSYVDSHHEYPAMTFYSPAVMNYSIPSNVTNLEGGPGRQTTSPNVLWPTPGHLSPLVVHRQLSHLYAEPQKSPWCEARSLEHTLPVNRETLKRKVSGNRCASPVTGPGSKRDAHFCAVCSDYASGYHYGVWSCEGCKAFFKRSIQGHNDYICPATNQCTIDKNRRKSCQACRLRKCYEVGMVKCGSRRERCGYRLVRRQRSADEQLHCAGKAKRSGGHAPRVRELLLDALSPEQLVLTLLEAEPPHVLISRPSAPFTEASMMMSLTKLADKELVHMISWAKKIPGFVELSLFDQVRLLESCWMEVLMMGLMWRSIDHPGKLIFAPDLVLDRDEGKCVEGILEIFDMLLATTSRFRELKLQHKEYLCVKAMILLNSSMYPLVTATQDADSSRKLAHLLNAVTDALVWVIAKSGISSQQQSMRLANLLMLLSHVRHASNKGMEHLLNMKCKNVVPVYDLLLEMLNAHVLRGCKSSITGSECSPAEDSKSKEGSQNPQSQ
Chain of Estrogen receptor (Homo sapiens) (P03372 whole entry, looked up): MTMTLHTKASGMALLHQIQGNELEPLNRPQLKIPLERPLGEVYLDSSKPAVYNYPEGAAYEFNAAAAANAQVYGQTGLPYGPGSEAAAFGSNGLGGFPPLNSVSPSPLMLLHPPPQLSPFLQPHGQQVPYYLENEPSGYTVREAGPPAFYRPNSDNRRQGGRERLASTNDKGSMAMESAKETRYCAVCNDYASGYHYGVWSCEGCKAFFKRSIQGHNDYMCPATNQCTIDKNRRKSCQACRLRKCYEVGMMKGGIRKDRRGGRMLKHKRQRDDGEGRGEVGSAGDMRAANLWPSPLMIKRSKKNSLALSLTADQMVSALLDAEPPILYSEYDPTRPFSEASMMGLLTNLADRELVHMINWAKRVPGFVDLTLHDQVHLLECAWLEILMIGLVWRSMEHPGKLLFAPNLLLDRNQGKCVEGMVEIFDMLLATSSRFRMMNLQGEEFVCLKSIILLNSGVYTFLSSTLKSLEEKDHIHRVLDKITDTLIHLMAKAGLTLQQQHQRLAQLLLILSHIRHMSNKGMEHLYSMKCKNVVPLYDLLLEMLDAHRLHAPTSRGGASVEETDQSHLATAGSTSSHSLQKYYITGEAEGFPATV

CCO[Si](CC(C)C)(OCC)OCC
not listed: [16] | [17]
inactive: all other assays above

Nc1nc(Cl)cc(Cl)n1
not listed: [11] | [17]
inactive: all other assays above

Cc1cc2c(cc1CC(=O)c1sccc1S(=O)(=O)Nc1onc(C)c1Cl)OCO2
not listed: [12] | [16] | [17]
inactive: all other assays above

Cc1ccc2ccccc2n1
not listed: [5] | [10] | [17]
inactive: all other assays above

CCNC(=O)C(C)OC(=O)Nc1ccccc1 (stereo unspecified)
not listed: [3] | [11] | [17]
inactive: all other assays above

COc1cc(C(=O)NC2CCCNC2)cc(OC)c1OC (stereo unspecified)
not listed: [2] | [5]
inactive: all other assays above

Cc1cc(C)c(C)c(C)c1
not listed: [12] | [17]
inactive: all other assays above

CC1(C)CC(N)CC(C)(C)N1
not listed: [5] | [15] | [17]
inactive: all other assays above

CCCCCCCCCCCBr
not listed: [17]
inactive: all other assays above

CC(=O)Nc1ccc(OCCOCCOc2ccc(NC(C)=O)cc2)cc1
not listed: [12] | [13] | [15]
inactive: all other assays above

— PubChem BioAssay (Tox21)
